# Test results reported in PubChem BioAssay.
# Calls of active or inactive are those of the source. Unless noted, the rule behind the calls is not given here.
# Key:
# [1] = test system: Wnt5a (protein binding on small-molecule microarray); assay: Wnt5a binders on small-molecule microarray, primary screen, biophysical, 635/667 nm fluorescence (AID 1142); settings: 635 nm fluorescence, higher = more signal;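 note: fluorescence read at 667 nm with signal to noise per printed feature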
# [2] = cell viability in Huh7 cells, primary screen, cytotoxicity control for HCV replication inhibitor project, CellTiter-Glo luminescence, basal, 48 h (AID 1143); settings: Huh7 HCV replicon, higher = more signal, called active from +8 up or from −8 down;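 note: Huh7 hepatoma cells carrying a hepatitis C replication reporter with no stimulus; test concentration not given here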
# [3] = P. aeruginosa biofilm formation inhibitors, primary screen, PAO1 strain, BacTiter-Glo luminescence, LB-PBS (AID 1144); settings: 12 h, higher = more signal
# [4] = CREB reporter modulators without forskolin, primary screen, cell-based, PC12, CRE-LacZ reporter, unstimulated (AID 1145); settings: no forskolin, luminescence, 4.5 h, higher = more signal, called active from +8 up or from −8 down
# [5] = CREB reporter modulators under forskolin, primary screen, cell-based, PC12, CRE-LacZ reporter, forskolin-stimulated (AID 1146); settings: luminescence, 4.5 h, higher = more signal, called active from +8 up or from −8 down;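 note: PC12 cells with 6xCRE LacZ reporter stimulated by forskolin 10 µM; beta-galactosidase reporter signal reflecting CREB driven transcription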
# [6] = biological target: Streptavidin (Streptomyces avidinii) (UniProt P22629); assay: streptavidin binders on small-molecule microarray, primary screen, artefact control for SMM compound annotation, biophysical, 635/667 nm fluorescence (AID 1147); settings: streptavidin binding, higher = more signal;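 note: signal reflects streptavidin binding to arrayed compounds as a control protein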
# [7] = small-molecule binders of probe aInhba, primary screen, biochemical, small-molecule microarray, 635/667 nm fluorescence (AID 1148); settings: higher = more signal;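 note: score merges 667nm spot fluorescence with signal-to-noise for antibody binding to printed compounds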
# Torsin-1A (Homo sapiens) [8] = biological target: Torsin-1A (Homo sapiens) (UniProt O14656); assay: torsin A binders from cell lysate, primary screen, small-molecule microarray, wild-type, 635/667 nm (AID 1149); settings: COS7 hTOR1A-WT lysate, 635 nm fluorescence, higher = more signal
# Torsin-1A (Homo sapiens) [9] = biological target: Torsin-1A (Homo sapiens) (UniProt O14656); assay: small-molecule binders of mutant TOR1A in lysate, primary screen, cell lysate, small-molecule microarray, COS7 lysate, 635/667 nm fluorescence (AID 1150); settings: COS7 hTOR1A mutant lysate, 635 nm fluorescence, higher = more signal;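 note: score pools 667 nm emission and signal to noise measuring lysate protein binding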
# [10] = test system: Sonic hedgehog protein (Shh); assay: small-molecule binders of Shh protein, primary screen, biochemical, small-molecule microarray, 635/667 nm fluorescence (AID 1151); settings: small-molecule microarray binding, 635 nm fluorescence; higher = more signal;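 note: Shh protein binding to compounds spotted on small-molecule microarray slides; score combines spot fluorescence intensity with signal-to-noise across triplicate slides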
# [11] = E. coli DRC41 culture turbidity changes, primary screen, E. coli filamentation inducer project, strain DRC41, OD650, 48 h (AID 1152);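 note: E. coli MC1000 strain DRC41 lacking acrAB efflux pump and sulA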; settings: E. coli DRC41 (acrAB sulA), higher = more signal, called active from +8 up or from −8 down
# [12] = small-molecule binders of probe aLefty1, primary screen, biochemical, small-molecule microarray, 635/667 nm fluorescence (AID 1153); settings: higher = more signal;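 note: score merges spot fluorescence with signal-to-noise ratio from the scanned slide images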
# [13] = PSAC antagonists in infected red cells, primary screen, cell-based, P. falciparum Indochina, OD700, 1 h (AID 1154); settings: P. falciparum Indochina infected RBC osmotic lysis, higher = more signal, called active from +8 up or from −8 down
# [14] = PSAC antagonists in infected red cells, primary screen, cell-based, P. falciparum Indochina, OD700, 2 h (AID 1155);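 note: lysis reports solute entry through the parasite surface anion channel PSAC; channel blockers reduce lysis of infected cells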; settings: P. falciparum Indochina infected erythrocytes, osmotic lysis OD700; higher = more signal, called active from +8 up or from −8 down
# [15] = osmotic lysis modulators in infected erythrocytes, primary screen, PSAC antagonist project, cell-based, P. falciparum Indochina, OD700, 3 h (AID 1156); settings: higher = more signal, called active from +8 up or from −8 down
# [16] = PSAC antagonists in infected red cells, primary screen, cell-based, P. falciparum Indochina, OD700, 18 h (AID 1157); settings: P. falciparum Indochina infected erythrocytes, osmotic lysis OD700, 18 h; higher = more signal, called active from +8 up or from −8 down
# [17] = modulators of S6 phosphorylation in cells, primary screen, cell-based, A549, cytoblot, luminescence, serum-stimulated (AID 1158); settings: A549 phospho-S6 cytoblot, 5 h, higher = more signal;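 note: serum-stimulated A549 lung adenocarcinoma cells; signal is phosphorylated S6 detected by cytoblot immunostaining with HRP secondary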
# [18] = biological target: NADPH oxidase 2 (Homo sapiens) (UniProt P04839); assay: NOX2-dependent H2O2 signal modulators, primary screen, NOX inhibitor project, cell-based, HEK293-NOX2, PMA-stimulated, Amplex Red fluorescence (AID 1159); settings: 45 min, higher = more signal, called active from +8 up or from −8 down; note: test concentration not given here
# [19] = biological target: NADPH oxidase 4 (Homo sapiens) (UniProt Q9NPH5); assay: NOX4-dependent H2O2 signal modulators, primary screen, NOX inhibitor project, cell-based, HEK293-NOX4, tetracycline-induced, Amplex Red fluorescence (AID 1160); settings: 45 min, higher = more signal, called active from +8 up or from −8 down
# [20] = biological target: NADPH oxidase 5 (Homo sapiens) (UniProt Q96PH1); assay: NOX5-dependent H2O2 signal modulators, primary screen, NOX inhibitor project, cell-based, HEK293-NOX5, Amplex Red fluorescence (AID 1161); settings: HEK293-NOX5, ionomycin, 45 min, higher = more signal
# Sequence of NADPH oxidase 5 (Homo sapiens) (Q96PH1 whole entry, looked up): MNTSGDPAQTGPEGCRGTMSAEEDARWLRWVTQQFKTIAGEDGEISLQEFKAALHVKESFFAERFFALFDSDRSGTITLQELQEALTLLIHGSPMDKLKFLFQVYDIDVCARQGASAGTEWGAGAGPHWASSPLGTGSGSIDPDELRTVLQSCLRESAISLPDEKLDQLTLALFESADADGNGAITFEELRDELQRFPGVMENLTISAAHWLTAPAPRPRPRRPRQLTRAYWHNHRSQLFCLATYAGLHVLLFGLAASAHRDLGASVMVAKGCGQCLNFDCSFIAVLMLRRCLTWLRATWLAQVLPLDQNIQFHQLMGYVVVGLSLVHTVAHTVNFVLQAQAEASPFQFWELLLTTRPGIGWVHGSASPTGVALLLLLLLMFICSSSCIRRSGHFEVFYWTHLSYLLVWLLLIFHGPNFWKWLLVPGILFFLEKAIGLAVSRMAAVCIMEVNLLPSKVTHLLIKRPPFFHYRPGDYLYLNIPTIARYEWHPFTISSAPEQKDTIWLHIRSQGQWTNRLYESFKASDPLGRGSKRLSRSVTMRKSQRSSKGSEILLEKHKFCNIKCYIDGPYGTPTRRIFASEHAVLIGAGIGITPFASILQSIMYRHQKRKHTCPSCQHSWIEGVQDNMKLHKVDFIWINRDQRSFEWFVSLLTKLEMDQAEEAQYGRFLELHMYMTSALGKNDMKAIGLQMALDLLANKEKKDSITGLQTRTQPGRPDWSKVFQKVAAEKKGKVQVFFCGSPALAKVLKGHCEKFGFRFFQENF
# Sequence of Torsin-1A (Homo sapiens) (O14656 whole entry, looked up): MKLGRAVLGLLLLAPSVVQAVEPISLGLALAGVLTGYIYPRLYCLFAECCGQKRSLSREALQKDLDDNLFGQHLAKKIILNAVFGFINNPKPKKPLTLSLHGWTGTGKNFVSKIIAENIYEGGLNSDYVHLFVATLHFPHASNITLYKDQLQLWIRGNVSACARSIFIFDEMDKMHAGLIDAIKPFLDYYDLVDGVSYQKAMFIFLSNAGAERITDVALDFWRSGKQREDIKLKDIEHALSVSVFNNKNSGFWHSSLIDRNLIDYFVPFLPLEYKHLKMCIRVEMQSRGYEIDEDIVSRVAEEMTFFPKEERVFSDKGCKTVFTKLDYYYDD
# Sequence of NADPH oxidase 4 (Homo sapiens) (Q9NPH5 whole entry, looked up): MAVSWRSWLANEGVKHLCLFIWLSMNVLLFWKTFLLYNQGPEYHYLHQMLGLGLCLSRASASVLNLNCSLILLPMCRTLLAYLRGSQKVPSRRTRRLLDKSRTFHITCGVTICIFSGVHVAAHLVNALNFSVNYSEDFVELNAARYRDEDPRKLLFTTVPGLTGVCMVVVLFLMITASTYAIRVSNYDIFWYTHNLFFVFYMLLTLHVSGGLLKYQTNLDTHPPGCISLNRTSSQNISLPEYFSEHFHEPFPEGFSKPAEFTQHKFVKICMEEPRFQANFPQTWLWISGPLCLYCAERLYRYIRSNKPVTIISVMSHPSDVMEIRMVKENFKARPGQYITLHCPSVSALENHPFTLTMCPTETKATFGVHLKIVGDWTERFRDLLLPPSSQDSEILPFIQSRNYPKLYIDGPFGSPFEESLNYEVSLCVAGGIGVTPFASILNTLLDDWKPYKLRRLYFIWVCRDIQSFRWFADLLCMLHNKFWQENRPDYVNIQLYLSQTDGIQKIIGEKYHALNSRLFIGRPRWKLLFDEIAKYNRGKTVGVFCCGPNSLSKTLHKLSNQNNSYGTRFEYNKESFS
# Sequence of NADPH oxidase 2 (Homo sapiens) (P04839 whole entry, looked up): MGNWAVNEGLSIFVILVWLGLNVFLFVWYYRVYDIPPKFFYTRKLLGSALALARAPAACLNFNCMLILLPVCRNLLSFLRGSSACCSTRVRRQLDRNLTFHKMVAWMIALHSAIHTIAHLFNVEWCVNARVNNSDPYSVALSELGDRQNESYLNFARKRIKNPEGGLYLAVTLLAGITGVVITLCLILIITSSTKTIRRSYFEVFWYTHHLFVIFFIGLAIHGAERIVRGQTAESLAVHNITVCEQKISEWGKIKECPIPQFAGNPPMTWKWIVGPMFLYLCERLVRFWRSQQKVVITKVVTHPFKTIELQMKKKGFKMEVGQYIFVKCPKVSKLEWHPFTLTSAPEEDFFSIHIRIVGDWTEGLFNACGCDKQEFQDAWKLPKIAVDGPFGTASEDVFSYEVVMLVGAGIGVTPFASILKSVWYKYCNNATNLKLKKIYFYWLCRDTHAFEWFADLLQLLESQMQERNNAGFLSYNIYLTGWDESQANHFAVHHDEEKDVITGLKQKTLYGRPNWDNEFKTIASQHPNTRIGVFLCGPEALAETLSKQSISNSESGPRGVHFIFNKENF
# Sequence of Streptavidin (Streptomyces avidinii) (P22629 whole entry, looked up): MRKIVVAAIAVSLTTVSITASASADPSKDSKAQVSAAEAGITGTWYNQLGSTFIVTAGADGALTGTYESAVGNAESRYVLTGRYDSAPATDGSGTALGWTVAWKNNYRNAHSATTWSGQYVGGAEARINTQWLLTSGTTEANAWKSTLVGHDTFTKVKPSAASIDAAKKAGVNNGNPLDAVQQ
SMILES,composite z-score [1],z-score [2],z-score [3],z-score [4],z-score [5],composite z-score [6],composite z-score [7],composite z-score (Torsin-1A (Homo sapiens) [8]),composite z-score (Torsin-1A (Homo sapiens) [9]),composite z-score [10],z-score [11],composite z-score [12],z-score [13],z-score [14],z-score [15],z-score [16],z-score [17],z-score [18],z-score [19],z-score [20]
COC(=O)[C@@]1(Cc2ccc(F)cc2)[C@H]2c3cc(C(=O)N4CCCC4)n(Cc4ccccn4)c3C[C@H]2CN1C(=O)c1ccccc1,0.739,-1.56 (inactive),0.261 (inactive),0.966 (inactive),1.35 (inactive),0.498,0.522,-0.578,0.738,-0.138,-1.9 (inactive),0.0479,2.2 (inactive),0.404 (inactive),0.893 (inactive),0.987 (inactive),0.0347,0.553 (inactive),-1.33 (inactive),-2.47
C[C@@H]1ON(c2ccc(I)cc2)[C@H](c2cccc(NC(=O)OCC3c4ccccc4-c4ccccc43)c2)[C@H]1C(=O)N1C(=O)OC[C@H]1Cc1ccccc1,0.0217,-0.659 (inactive),-0.215 (inactive),2.13 (inactive),-0.0677 (inactive),0.226,-0.0893,0.579,-0.0059,0.851,1.26 (inactive),0.185,-0.261 (inactive),0.755 (inactive),0.0181 (inactive),0.0584 (inactive),-0.447,-0.143 (inactive),-2.58 (inactive),-2.6
COc1ccc(C(O)C2C=CC3C(=O)N(c4ccccc4)C(=O)C3N2Nc2ccc([N+](=O)[O-])cc2)c2ccccc12 (stereo not given),0.328,-0.8 (inactive),-0.557 (inactive),-0.228 (inactive),-0.838 (inactive),1.86,0.12,0.771,0.163,0.0892,-1.31 (inactive),0.364,9.23 (active),2.13 (inactive),0.722 (inactive),1.12 (inactive),-0.446,-0.273 (inactive),-0.96 (inactive),-1.55
COc1ccc(C(=O)Nc2cccc(CN3C(=O)[C@]4(O[C@H](CC(=O)N5Cc6ccccc6C[C@H]5CO)[C@@H]([Si](C)(C)c5ccc(OC)cc5)[C@@H]4C)c4ccccc43)c2)cc1,0.711,-3.89 (inactive),0.269 (inactive),-1.07 (inactive),-0.442 (inactive),-0.266,0.114,0.671,0.701,2.19,1.66 (inactive),0.423,4.02 (inactive),1.49 (inactive),0.887 (inactive),1.04 (inactive),0.568,0.0795 (inactive),0.701 (inactive),2.01
CCC(CC)C(O)C1C=CC2C(=O)N(c3ccccc3)C(=O)C2N1Nc1ccccc1F (stereo not given),0.0501,-1.14 (inactive),-0.615 (inactive),-0.62 (inactive),0.492 (inactive),0.292,-0.0044,0.838,0.597,-0.455,-0.372 (inactive),0.0315,0.834 (inactive),0.412 (inactive),0.164 (inactive),0.584 (inactive),-0.364,0.223 (inactive),-0.0786 (inactive),-0.39
CCCc1cc2c(n1CCc1ccc(Cl)cc1)C(C)C1CN(C(=O)c3ccccc3)C(C)(C(=O)OC)C21 (stereo not given),0.689,-3.68 (inactive),0.188 (inactive),1.16 (inactive),4.57 (inactive),1.93,-0.0736,-0.103,0.947,-0.264,-2.41 (inactive),0.268,2.24 (inactive),0.322 (inactive),2.8 (inactive),0.347 (inactive),0.0928,-2.06 (inactive),-7.6 (inactive),-5.16
COCCOC(=O)N1C(=O)[C@@]2(c3cc(C#CCC(C(=O)OC)C(=O)OC)ccc31)[C@H](c1ccc(O)cc1)N1[C@H](c3ccccc3)[C@H](c3ccccc3)OC(=O)[C@H]1[C@@H]2C(=O)Nc1nc2ccccc2s1,0.553,-1.48 (inactive),0.164 (inactive),-0.195 (inactive),-0.521 (inactive),0.633,0.221,0.533,0.479,1.77,0.306 (inactive),0.251,2.75 (inactive),0.666 (inactive),0.34 (inactive),0.802 (inactive),-0.286,1.1 (inactive),-1.09 (inactive),0.698
CN1C(=O)C2C=CC(C(O)c3ccc(-c4ccccc4)s3)N(NC(=O)OC(C)(C)C)C2C1=O (stereo not given),-0.423,0.531 (inactive),0.146 (inactive),0.436 (inactive),-0.0651 (inactive),1.38,0.0069,-0.043,0.564,0.0221,-0.898 (inactive),0.335,0.976 (inactive),0.524 (inactive),-0.254 (inactive),0.998 (inactive),-1.06,-0.0373 (inactive),-1.58 (inactive),-0.722
